ELG1 genotoxic = induces genotoxicity in HEK293T cells with luciferase-tagged ELG1; HEK293T ELG1-luciferase reporter, luminescence, 16 h; Potency, µM (titrated, usually from 46 µM), usual class: activators; 330,000 tested, 1.3% active; AID 504466; further: nearly all actives have a fitted effect of over 60% in size
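After overnight (16 hr) compound treatment at 37 °C, ELG1-luciferase HEK293T cells were lysed with ONE-Glo; luminescence quantified 30 min later at room temperature.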
NPC1 prom act = NPC1 promoter activation | Huh7 NPC1 promoter luciferase reporter, 24 h | Potency, µM (doses to about 9.22 µM), usual class: activators | 320,000 tested, 2.4% active; further: nearly all actives have a fitted effect of over 60% in size
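Quantitative HTS used a cell-based reporter: Huh7 cells stably bearing the NPC1 promoter upstream of luciferase were treated with compounds for 24 h, and promoter activation was read as luminescence.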
SMN2 splice enh = enhancers of SMN2 splice variant expression. HEK293 SMN2-luciferase splicing reporter, luminescence, 30-36 h. Potency, µM (top dose mostly 46.1 µM), actives largely listed as activators. 210,000 tested, 2.8% active. AID 1458; further: nearly all actives have a fitted effect of over 55% in size
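HEK293 cells carry an SMN2 minigene-luciferase reporter in which exon 7 inclusion puts luciferase in frame. Cells were seeded at 2000 cells/well, attached for 10-12 hours, then exposed to compounds for 30-36 hours at 37C before ONE-Glo luminescence.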
FLuc counter = inhibits or activates purified firefly luciferase, miR-21 counter-screen; 360,000 tested, 6.9% active; P08659; purified FLuc, Km substrates, luminescence inhibition; Potency, µM (doses to about 57.5 µM), hits mostly inhibitors; AID 588342; further: nearly all actives have a fitted effect of over 55% in size
Target sequence (P08659 whole entry, looked up): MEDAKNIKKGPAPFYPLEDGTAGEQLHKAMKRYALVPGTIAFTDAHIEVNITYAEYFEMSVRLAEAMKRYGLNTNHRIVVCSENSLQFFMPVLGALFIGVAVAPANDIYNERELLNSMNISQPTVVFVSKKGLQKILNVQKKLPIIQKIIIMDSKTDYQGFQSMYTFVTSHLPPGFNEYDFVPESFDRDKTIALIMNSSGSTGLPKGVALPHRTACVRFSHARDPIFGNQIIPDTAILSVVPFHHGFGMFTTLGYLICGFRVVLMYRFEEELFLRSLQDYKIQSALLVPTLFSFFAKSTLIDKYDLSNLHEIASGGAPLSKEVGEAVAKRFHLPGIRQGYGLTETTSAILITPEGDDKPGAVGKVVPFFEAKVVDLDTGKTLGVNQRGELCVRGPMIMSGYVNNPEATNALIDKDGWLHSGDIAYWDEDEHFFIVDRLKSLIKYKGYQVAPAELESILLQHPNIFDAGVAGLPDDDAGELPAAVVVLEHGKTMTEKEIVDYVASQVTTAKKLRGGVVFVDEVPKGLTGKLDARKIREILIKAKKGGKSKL
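Purified P. pyralis luciferase, 10 nM final, with Km-level 10 uM D-luciferin and 10 uM ATP in 50 mM Tris acetate pH 7.5, 10 mM Mg acetate, 0.01% Tween-20, 0.05% BSA; 6-point qHTS titration about 60 µM downward; luminescence read.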
KinaseGlo FLuc = Kinase-Glo luciferase inhibition (counter-screen). Kinase-Glo luciferase, ATP luminescence, 8 min. Potency, µM (series often up to 38.3 µM), usual class: inhibitors. Q27757. 200,000 tested, 0.28% active; further: nearly all actives have a fitted effect of over 60% in size
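Kinase-Glo luciferase light output from ATP and luciferin was measured with 10 uM ATP, within the enzyme's linear range. Buffer: 50 mM imidazole pH 7.2, 50 mM KCl, 7 mM MgCl2, 0.01% Tween 20, 0.05% BSA; luminescence read after 8 min at ambient temperature.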
Rab9 promoter act = activators of Rab9 promoter. Huh7 Rab9 promoter-luciferase reporter, luminescence, 24 h. Potency, µM (highest dose often 9.22 µM), actives largely listed as activators. 320,000 tested, 2.8% active. AID 485297; further: nearly all actives have a fitted effect of over 60% in size
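Promoter activation is measured as luciferase luminescence in Huh7 cells stably transfected with a Rab9 promoter–luciferase construct, following 24 h compound exposure at 37 °C and 10 min reagent incubation at ambient temperature.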
Numbers stand for hits; - = inactive; ? = inconclusive; . = no result shown; [ ] = another dose, or the depositor's remark. Compounds with a hit are over-represented: about 7.5% of the library has one in this group of screens. The call rests on the fitted dose curve; in most records, active means well fitted curve in the direction sought with a large enough effect; inconclusive means small, poorly fitted or top-dose-only effect, or another doubt; inactive means no such curve, though single readings can be large; an effect the other way counts as inactive or inconclusive.

SMILES | ELG1 genotoxic | NPC1 prom act | SMN2 splice enh | FLuc counter | KinaseGlo FLuc | Rab9 promoter act
COCCCNc1oc(/C=C/c2ccccc2)nc1C#N | 2.9µM | 3.5µM | . | 3.4µM | . | 1.1µM
Cc1nc2c(-c3ccccc3)cnn2c(N2CCOCC2)c1C | 6.5µM | 2.5µM | . | 3µM | . | 1.3µM
CCC1CCCCN1CCCNC(=O)Cn1ncn2nc(-c3ccc(OC)cc3)cc2c1=O (stereo not given) | ? | - | . | 24µM | . | ?
Cc1ccsc1C(=O)OCC(=O)c1ccc(OC(F)F)cc1 | - | - | . | 1.07µM | . | ?
O=C(O)/C=C/c1cnn(-c2ccccc2)c1 | - | ? | 2µM | 1.51µM | - | 0.447µM
CN(Cc1ccccc1)C(=O)Cn1c(=O)c2cccn2c2ccc(F)cc21 | . | . | . | - | . | .
COc1cccc(N2CCN(C(=O)c3c(C)oc4ncnc(N5CCCCC5)c34)CC2)c1 | . | . | . | - | . | .
CCCOC(=O)CSc1ncnc2sc3c(c12)CCC(C)C3 (stereo not given) | . | . | - | 8.49µM | . | .
O=C(CSc1nc2ncccc2o1)Nc1ccc(Cl)cc1F | . | . | . | - | . | .
O=C(O)c1ccc(-n2c(O)c(C=C3N=c4ccccc4=N3)sc2=S)cc1 | - | - | . | 13µM | . | -
CN(C)/C=N/c1cnc(C(=O)c2ccc(Cl)cc2)n1C | 6.3µM | 1.8µM | 11µM | 11µM | - | 1.8µM
c1ccc(-c2nc3c4ccccc4ccn3c2CN2CCCCC2)cc1 | - | - | . | 5.36µM | . | -
COc1cccc(NC(=O)Nc2nc(SC)ns2)c1 | ? | 2.82µM | . | 6.75µM | . | 1.41µM
Cc1cc2nc(-c3ccc(SCC(=O)Nc4ccc(S(=O)(=O)NC5CC5)cc4)nc3)[nH]c2cc1C | ? | 2.8µM | 3.5µM | 0.11µM | - | 1.4µM
COC(=O)CN1C(=O)C(O)(c2c(C)[nH]c3ccccc23)c2ccccc21 (stereo not given) | . | . | . | - | . | .
COC(=O)c1cc(S(=O)(=O)N2CCN(c3ccc(C)cc3C)CC2)cn1C | . | . | . | - | . | .
O=C(CSc1cccc2cccc(Cl)c12)NC1=NCCS1 | - | - | - | ? | - | -
COc1cc(SC)ccc1C(=O)Nc1ccc(C)cc1C | ? | 2.5µM | 13µM | 2.7µM | - | 3.5µM
O=C(COc1ccccc1)Nc1ccc(S(=O)(=O)N2CCOCC2)cc1 | - | - | - | - | - | -
Cc1csc2nc(CCNS(=O)(=O)c3cccs3)cn12 | 21µM | ? | - | 24µM | - | ?
CC(C)C(=O)Nc1nc2cc3c(cc2s1)OCCO3 | ? | 0.89µM | . | 2.4µM | . | 0.5µM
Cc1ccc(NC(=O)Cn2ccn(Cc3ccc(Cl)cc3)c(=O)c2=O)cc1C | . | . | . | - | . | .
O=C1N=C(N2CCOCC2)S/C1=C\c1cccnc1 | - | - | - | - | - | -
N#Cc1ccc(-c2ccccc2)nc1SCC(=O)c1cccc(Cl)c1 | - | - | - | - | - | -
Cc1ccc2oc3c(c(=O)c2c1)C(c1ccccc1F)N(CCCN(C)C)C3=O (stereo not given) | . | . | ? | - | . | .
SMILES | ELG1 genotoxic | NPC1 prom act | SMN2 splice enh | FLuc counter | KinaseGlo FLuc | Rab9 promoter act
C(=C\c1nc(-c2cccnc2)no1)/c1ccccc1 | - | - | . | 4.78µM | - | ?
CCOC(=O)c1sc(NC(=O)c2cccc(S(=O)(=O)N(CC)CC)c2)cc1C | - | - | - | ? | - | -
Cc1cc(NC(=O)CSc2ccc(-c3nc4cc(C)c(C)cc4[nH]3)cn2)no1 | ? | 2µM | - | 0.19µM | ? | 0.45µM
O=C(CSc1nc2ncccc2[nH]1)NCc1ccco1 | - | - | . | - | . | -
COc1ccc(OC)c(/C=C2\SC(=S)N(N3CCOCC3)C2=O)c1 | - | - | . | - | . | -
N#Cc1cc2cc3c(cc2nc1SCC(=O)N1CCOCC1)OCO3 | 3.66µM | 1.26µM | . | . | . | 1.58µM
Cc1ccc(NC(=O)/C=C/c2ccco2)nc1 | 4.1µM | ? | 14µM | 6µM | - | -
COc1ccc(NC(=O)c2nnn(-c3ccc(C(C)C)cc3)c2C)c(OC)c1 | . | . | . | - | . | .
Cc1ccc(NC(=O)COc2ccc(Br)cc2CO)cc1 | - | - | - | 13µM | - | -
Cc1nnc2c3ccccc3nc(N3CCN(c4ccccc4)CC3)n12 | . | . | - | - | . | .
CC(=O)c1ccc(N2CCN(C(=O)CCC(=O)Nc3ccc4nc(N5CCCCC5)cc(C)c4c3)CC2)cc1 | . | . | - | ? | . | .
CCCCNC(=O)/C=C/c1cccs1 | - | - | - | ? | - | -
Cc1ccc(Nc2c(-c3ccc(N4CCOCC4)cc3)nc3ncccn23)c(C)c1 | - | - | - | 19µM | - | -
CCc1ccccc1N1C(=O)N(Cc2ccccc2C)c2ccccc2S1(=O)=O | . | . | . | - | . | .
CCOC(=O)Cc1ccc(NC(=O)c2ccccc2Br)cc1 | - | - | - | 19µM | - | -
Cc1ccsc1/C=N/NC(=O)c1cccs1 | ? | ? | . | 10.7µM | . | ?
O=C1Nc2cc(Cl)ccc2Oc2cc(Oc3ccccc3)ccc21 | . | . | . | - | . | .
COc1cc(C(CC(=O)NCc2ccc(F)cc2)N2Cc3ccccc3C2=O)cc(OC)c1OC (stereo not given) | . | . | . | - | . | .
O=C1C=CC2(OCCCO2)C(Br)=C1CO | . | . | - | . | - | .
CCOc1ccc(C(=O)/C=C/c2ccc(OC)c(OC)c2)cc1 | - | - | - | 16.9µM | - | -
O=C(Oc1ccc2c3c(c(=O)oc2c1)CCCC3)c1cccs1 | - | - | - | 17µM | - | -
Cc1ccc(NC(=O)CCS(=O)(=O)c2cc(Br)cc3c2N(C(=O)C2CC2)CC3)cc1 | . | . | . | - | . | .
CSc1cccc(NS(=O)(=O)c2ccc3[nH]cc(C(=O)N4CCCC4)c(=O)c3c2)c1 | . | . | - | ? | . | .
C/C(CC(=O)Nc1cc(C)ccn1)=N\NC(=O)c1cccc(C)c1 | - | - | - | - | - | -
CCCc1ccc(-c2cc(NC(=O)CSc3nnc(N)s3)n(-c3ccccc3)n2)cc1 | ? | 2.5µM | . | 0.21µM | . | 1.3µM
SMILES | ELG1 genotoxic | NPC1 prom act | SMN2 splice enh | FLuc counter | KinaseGlo FLuc | Rab9 promoter act
Cc1ccc(NC(=O)CN2C(=O)COc3ccc(S(=O)(=O)NC4CCCC4)cc32)c(Cl)c1 | . | . | . | - | . | .
COc1ccc(NCc2ccc(OC)c(OC)c2)cc1 | - | - | - | ? | - | -
O=C(N/N=C/c1ccccc1F)c1csc2c1CCCC2 | ? | 1.1µM | 8.9µM | 2.7µM | - | 1.3µM
COc1ccc(NC(=O)N2CCCC3(CCN(C(=O)c4ccncc4)CC3)C2)cc1 | . | . | - | . | - | .
CCOC(=O)c1cccc(NC(=O)c2cn(-c3cccc(OC)c3)c(=O)c3ccccc23)c1 | . | . | . | - | . | .
COc1c(C)cccc1C(=O)Nc1ccc(N2CCN(S(C)(=O)=O)CC2)cc1 | ? | 3.98µM | ? | 15.1µM | - | 3.16µM
Cc1ccnc2nc(C(=O)Nc3nnc(CC(C)C)s3)nn12 | - | - | . | - | - | -
